Mtb hypoxia inh – Mtb hypoxia fluorescent reporter inhibition; M. tuberculosis hypoxia-regulated fluorescent reporter, fluorescence; fluorescence inhibition, % (test concentration not listed); 0.1% of 300,000 active; in the data active means fluorescence inhibition mostly above about 23%, no sharp cut-off; inactive means mostly below about 17%
CCHF vOTU inh-1 – CCHFV vOTU protease inhibition | 0.55% of 370,000 active | Pep-AMC fluorescence | inhibition, % at 11.5 µM | AID 651958; further: 0% = vehicle wells with enzyme and 100% = no enzyme wells
DUSP3 inh – DUSP3 (human) phosphatase inhibition | inhibition, % at 13.3 µM | recombinant VHR phosphatase, pNPP absorbance | 0.52% of 290,000 active | AID 1654; in the data active means inhibition above about 50%
Target sequence (P51452 whole entry, looked up): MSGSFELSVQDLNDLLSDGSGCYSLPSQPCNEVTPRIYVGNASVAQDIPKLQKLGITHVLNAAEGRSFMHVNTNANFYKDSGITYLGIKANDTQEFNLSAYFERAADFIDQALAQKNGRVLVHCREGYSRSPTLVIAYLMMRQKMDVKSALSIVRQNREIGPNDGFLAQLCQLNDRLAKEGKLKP
SARS 3CLpro inh – SARS-CoV 3CLpro protease inhibition | P0C6X7 | inhibition, % at 6 µM | recombinant SARS-CoV 3CLpro, quenched FRET peptide cleavage | 0.14% of 290,000 active; in the data active means inhibition above about 12%
SSB-PriA inh – K. pneumoniae PriA-SSBct interaction inhibition; AlphaScreen SSBct-PriA binding, biotinylated peptide; 0.6% of 430,000 active; inhibition, % at 33 µM; in the data active means inhibition mostly above about 37%, no sharp cut-off; inactive means mostly below about 20%;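 further: plate controls were negative control peptide for no effect and reference peptide for full effect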
CCHF vOTU inh-2 – confirmation of CCHF virus vOTU protease inhibitors; shares compounds with CCHF vOTU inh-1; Recombinant CCHFV vOTU, Pep-AMC fluorescence; inhibition, % at 11.5 µM; 17% of 1,900 active; AID 686976
Starred values were filed as active, the others as inactive; x = no result shown. Sampled rows, rich in hits. Any-hit rate of the full collection: about 1.3%. Unless noted, no stated cut-off is given here; in the data, active means inhibition above about 30%; inactive means the rest.

SMILES	Mtb hypoxia inh	CCHF vOTU inh-1	DUSP3 inh	SARS 3CLpro inh	SSB-PriA inh	CCHF vOTU inh-2
CCOc1ccc(NC(=S)Nc2ccc3nsnc3c2)cc1	x	118.0*	17.0	0.1	0.1	92.4*
O=C1NC(=O)N(Cc2ccc(F)cc2)C(=O)/C1=C\c1ccc([N+](=O)[O-])s1	x	31.8*	-7.7	3.7	24.1	22.8
COC(=O)[C@]12C[C@H](CC(=O)NCC3CCCCC3)C(=O)N(CCC3=CCCCC3)C1=C[C@H](C(C)C)O[C@@H]2C1CC1	x	4.6	x	x	x	x
O=C(NCCc1csc(-n2cccn2)n1)Nc1c(F)cccc1F	x	x	x	x	-5.0	x
Cc1ccc(S(=O)(=O)NCCN2CCN(c3ccccn3)CC2)cc1C	x	x	x	x	3.0	x
CCCCN1C(=O)/C(=C/C=C2\SCCN2C)SC1=S	25.1	20.1	8.6	2.6	38.6	x
CC(CC(=O)OCC(=O)NCc1ccc(Cl)cc1)c1ccccc1 (stereo not given)	-9.0	32.5*	x	x	-19.6	-10.4
O=S(=O)(Nc1cccc2ccccc12)c1cccs1	15.5	7.1	-9.1	7.0	8.7	x
O=S(=O)(Nc1ccc(O)c2ccccc12)c1cccs1	4.6	107.7*	3.0	1.2	7.7	-0.7
Nc1c(N(Cc2ccco2)C(=O)COc2ccccc2Cl)c(=O)[nH]c(=O)n1Cc1ccccc1	1.1	30.7*	x	x	-1.3	-14.9
O=C(Nc1cc(Cl)ccc1Cl)c1n[nH]n2c1nc(=O)c1ccccc12	x	x	x	x	7.0	x
COc1cc2c(cc1OC)-c1c(OC)c(OC)cc3c1C(C2)N(C)CC3 (stereo not given)	x	38.4*	25.8	-4.2	20.8	50.7*
CCCC[C@@H]1C=C(C(=O)O)[C@H](c2ccc(Cl)c(Cl)c2)N1S(=O)(=O)c1ccc(C)cc1	-7.2	31.6*	x	x	-7.5	21.2
O=Cc1sc(=O)n(-c2ccccc2)c1Cl	x	x	x	x	-2.0	x
Oc1c(CN2CCCCC2)cc(Br)c2cccnc12	-0.9	69.8*	2.5	-2.4	77.7	-6.5
Cc1nnsc1C(=O)NCc1nn(C)c2c1COCC2	x	x	x	x	3.0	x
O=C(NCCc1ccccc1)c1cn(-c2cccc(Cl)c2)nn1	x	x	x	x	-8.0	x
O=C(NCCn1ncc2c(=O)n(Cc3ccc([N+](=O)[O-])cc3)cnc21)c1ccc(F)c(F)c1	x	x	x	x	1.0	x
COC(=O)[C@]12C[C@H](CC(=O)NCc3cccc(C(F)(F)F)c3)C(=O)N(Cc3ccco3)C1=C[C@H](C(C)(C)C)O[C@@H]2C	x	32.2*	x	x	x	4.9
CC(C)C(=O)N1CCCc2ccc(NC(=O)C(=O)NCc3ccccn3)cc21	x	x	x	x	-17.0	x
COC(=O)[C@]12C[C@H](CC(=O)NCc3ccccc3)C(=O)N(Cc3ccc(Cl)cc3Cl)C1=C[C@H](C(C)(C)C)O[C@@H]2C	x	22.8	x	x	x	x
O=S(=O)(NC1CCCCC1N1CCOCC1)c1ccccc1 (stereo not given)	x	x	x	x	-8.0	x
FC(F)(F)c1cc(CO[C@@H]2CCCN[C@@H]2c2ccccc2)cc(C(F)(F)F)c1	x	33.4*	x	x	-11.8	-2.6
N#CC(C#N)=C(/C=C/c1ccccc1)C1CC1	x	x	x	x	-5.0	x
COCCn1c(SCC(=O)Nc2cccnc2Cl)nc2ccccc2c1=O	3.3	30.7*	x	x	-2.5	-12.0
SMILES	Mtb hypoxia inh	CCHF vOTU inh-1	DUSP3 inh	SARS 3CLpro inh	SSB-PriA inh	CCHF vOTU inh-2
CCOC(=O)[C@]12CCCC=C1N(Cc1ccc(Cl)cc1Cl)C(=O)[C@H](CC(=O)NCCc1ccccc1OC)C2	x	30.2*	x	x	x	-1.9
CC12CCC(C(=NO)C1=O)C2(C)C (stereo not given)	6.3	35.6*	x	x	-9.0	-17.1
CC(OC(=O)c1cccc(-n2cnnn2)c1)C(=O)Nc1ccc(F)cc1Cl (stereo not given)	-3.0	33.0*	x	x	4.9	-11.6
COc1ccc(S(=O)(=O)Nc2cc(Sc3ncn[nH]3)c(O)c3ccccc23)cc1	x	106.5*	41.4	5.7	x	99.2*
COc1ccc(/C=N/NC(=O)c2nn(-c3ccc(Cl)cc3)c(=O)c3c(N)scc23)cc1	x	33.0*	14.5	-1.4	x	38.6*
Cc1nnc(N/N=C/c2cccc(OCc3ccc(Cl)c(Cl)c3)c2)n1N	x	103.0*	-4.4	-1.2	x	-9.6
O=C(c1ccc2nc(-c3ccco3)c(-c3ccco3)nc2c1)N1CCN(c2ccccc2)CC1	4.3	47.9*	-4.9	-5.9	12.8	-8.1
O=C(Cc1c[nH]c2ccccc12)Nc1ccc(Nc2cccnc2)c(-c2ccc(F)c(F)c2)c1	x	9.1	x	x	x	x
CCOc1cccc(CNc2ccc(O)cc2)c1OCc1ccc(Cl)cc1	x	31.0*	9.1	2.6	0.9	-2.0
O=C(Nc1ccc2c(c1)N(C(=O)C1CC1)CC2)c1cc2ccccc2oc1=O	x	x	x	x	8.0	x
COc1ccc(CN2CCN(Cc3ccc(C(F)(F)F)cc3)CC2)cc1	5.6	-0.7	-7.8	-3.9	-15.9	x
O=C(Cc1c[nH]c2ccccc12)Nc1ccc(Nc2cccnc2)c(-c2ccc(-c3ccccc3)cc2F)c1	x	30.4*	x	x	x	-24.7
CC1=Nc2ccc(C)cc2C1=Cc1c(N)n2oc(C)cc2nc1=O	x	x	x	x	0.8	x
Cc1ccc(OCCn2cnc(Cl)c2Cl)cc1	-8.3	5.2	32.9	4.6	22.4	x
COc1ccc(/C=N/NC(=O)c2nn(-c3ccccc3)c(=O)c3c(N)scc23)cc1	x	50.1*	-4.3	0.7	x	91.1*
Cn1ccc2c(N3CCCC3)cc3c(c21)C1CCC3O1 (stereo not given)	x	38.4*	x	x	x	-14.2
CCSc1nc(-c2ccccc2)cc(=O)[nH]1	0.7	30.8*	x	x	-16.9	-11.8
Cc1nnc(NN=Cc2ccc(-c3ccccc3F)o2)n1N	-8.0	x	x	x	4.0	x
COC(=O)[C@]12C[C@H](CC(=O)NCc3cccc(C(F)(F)F)c3)C(=O)N(Cc3ccc(Cl)cc3Cl)C1=C[C@H](C(C)(C)C)O[C@@H]2C	x	31.8*	x	x	x	15.0
Cc1nnc(N/N=C/c2ccccc2C(F)(F)F)n1N	x	65.1*	16.7	2.0	x	-8.5
CCCCC[C@@H]1C=C(C(=O)O)[C@H](c2ccc(Cl)cc2)N1S(=O)(=O)c1ccc(C)cc1	x	31.8*	x	x	-10.8	2.7
Cc1cccc(N(C)S(=O)(=O)c2c(-c3cccc(F)c3)csc2C(=O)NCc2ccco2)c1	x	x	x	x	-1.0	x
Cc1cc(=O)[nH]c(N/N=C/C=C/c2ccccc2)n1	x	34.6*	1.2	-0.3	x	-3.2
O=C(Nc1cccs1)N1CCC(c2ccsc2)CC1	x	x	x	x	14.0	x
Oc1ccc(C=Nc2cccc3ncccc23)c(O)c1	0.5	44.5*	-9.6	-4.6	96.2*	-9.7
O=C(Nc1ccc(SCc2ccccn2)nn1)C1CC1	x	x	x	x	11.0	x
CCOC(=O)c1cnc2cc(-c3ccc(C)cc3)nn2c1C	x	29.5*	x	x	x	-22.3

Screening data: PubChem BioAssay, several laboratories
